# Experimental data as given in PMC9911399, “Two distinct binding modes provide the RNA-binding protein RbFox with extraordinary sequence specificity”.
# Numbering of substitutions follows the chain as printed; changes in the protein carry UniProt numbers. In all, about 16,000 sequences were measured (“ka relative to ugcaugu”: median about 0.096, highest 2% from about 0.35 on). The full list was thinned out, with the highest values kept by preference.
# B1: GCAUCAA (DNA:RNA)
# RNA: GGGAGACCGGAAUUCAGAUUGUCCGCAUCAAUUAAAUCCCGUCGUAGCCACCA
# DNA 1: CAATCTGAATTCCGGTCTCCC
# DNA 2: TGGTGGCTACGACGGGATT
# B2: CGCAUCG (DNA:RNA)
# RNA: GGGAGACCGGAAUUCAGAUUGUCCCGCAUCGUUAAAUCCCGUCGUAGCCACCA
# DNA 1: CAATCTGAATTCCGGTCTCCC
# DNA 2: TGGTGGCTACGACGGGATT
# B3: GCACCGC (DNA:RNA)
# RNA: B1 RNA with U28C, A30G, A31C
# DNA 1: CAATCTGAATTCCGGTCTCCC
# DNA 2: TGGTGGCTACGACGGGATT
# B4: GCAAUCG (DNA:RNA)
# RNA: B2 RNA with C25G, G26C, C27A
# DNA 1: CAATCTGAATTCCGGTCTCCC
# DNA 2: TGGTGGCTACGACGGGATT
# B5: GCACCGG (DNA:RNA)
# RNA: B1 RNA with U28C, A30G, A31G
# DNA 1: CAATCTGAATTCCGGTCTCCC
# DNA 2: TGGTGGCTACGACGGGATT
# B6: GCAUCGG (DNA:RNA)
# RNA: B1 RNA with A30G, A31G
# DNA 1: CAATCTGAATTCCGGTCTCCC
# DNA 2: TGGTGGCTACGACGGGATT
# B7: GCAUCGC (DNA:RNA)
# RNA: B1 RNA with A30G, A31C
# DNA 1: CAATCTGAATTCCGGTCTCCC
# DNA 2: TGGTGGCTACGACGGGATT
# B8: GCAUCAG (DNA:RNA)
# RNA: B1 RNA with A31G
# DNA 1: CAATCTGAATTCCGGTCTCCC
# DNA 2: TGGTGGCTACGACGGGATT
# B9: GCAUCUG (DNA:RNA)
# RNA: B1 RNA with A30U, A31G
# DNA 1: CAATCTGAATTCCGGTCTCCC
# DNA 2: TGGTGGCTACGACGGGATT
# B10: GCAUCCG (DNA:RNA)
# RNA: B1 RNA with A30C, A31G
# DNA 1: CAATCTGAATTCCGGTCTCCC
# DNA 2: TGGTGGCTACGACGGGATT
# B11: GAAUCGG (DNA:RNA)
# RNA: B1 RNA with C26A, A30G, A31G
# DNA 1: CAATCTGAATTCCGGTCTCCC
# DNA 2: TGGTGGCTACGACGGGATT
# B12: GCAUCAC (DNA:RNA)
# RNA: B1 RNA with A31C
# DNA 1: CAATCTGAATTCCGGTCTCCC
# DNA 2: TGGTGGCTACGACGGGATT
# B13: AGAGCGA (DNA:RNA)
# RNA: B1 RNA with G25A, C26G, U28G, A30G
# DNA 1: CAATCTGAATTCCGGTCTCCC
# DNA 2: TGGTGGCTACGACGGGATT
# B14: CCCUUUC (DNA:RNA)
# RNA: B2 RNA with G26C, A28U, C30U, G31C
# DNA 1: CAATCTGAATTCCGGTCTCCC
# DNA 2: TGGTGGCTACGACGGGATT
# B15: UACGGGG (DNA:RNA)
# RNA: B2 RNA with C25U, G26A, A28G, U29G, C30G
# DNA 1: CAATCTGAATTCCGGTCTCCC
# DNA 2: TGGTGGCTACGACGGGATT
# B16: CCGCCGG (DNA:RNA)
# RNA: B2 RNA with G26C, C27G, A28C, U29C, C30G
# DNA 1: CAATCTGAATTCCGGTCTCCC
# DNA 2: TGGTGGCTACGACGGGATT
# B17: AGGCCUA (DNA:RNA)
# RNA: B1 RNA with G25A, C26G, A27G, U28C, A30U
# DNA 1: CAATCTGAATTCCGGTCTCCC
# DNA 2: TGGTGGCTACGACGGGATT
# B18: AGAGUUC (DNA:RNA)
# RNA: B2 RNA with C25A, C27A, A28G, C30U, G31C
# DNA 1: CAATCTGAATTCCGGTCTCCC
# DNA 2: TGGTGGCTACGACGGGATT
# B19: GCGAGUG (DNA:RNA)
# RNA: B2 RNA with C25G, G26C, C27G, U29G, C30U
# DNA 1: CAATCTGAATTCCGGTCTCCC
# DNA 2: TGGTGGCTACGACGGGATT
# B20: GCACCGU (DNA:RNA)
# RNA: B1 RNA with U28C, A30G, A31U
# DNA 1: CAATCTGAATTCCGGTCTCCC
# DNA 2: TGGTGGCTACGACGGGATT
# B21: AGCACCG (DNA:RNA)
# RNA: B2 RNA with C25A, U29C
# DNA 1: CAATCTGAATTCCGGTCTCCC
# DNA 2: TGGTGGCTACGACGGGATT
# B22: GCAUCGU (DNA:RNA)
# RNA: B1 RNA with A30G, A31U
# DNA 1: CAATCTGAATTCCGGTCTCCC
# DNA 2: TGGTGGCTACGACGGGATT
# B23: AGCAUCG (DNA:RNA)
# RNA: B2 RNA with C25A
# DNA 1: CAATCTGAATTCCGGTCTCCC
# DNA 2: TGGTGGCTACGACGGGATT
# B24: GCAUCGA (DNA:RNA)
# RNA: B1 RNA with A30G
# DNA 1: CAATCTGAATTCCGGTCTCCC
# DNA 2: TGGTGGCTACGACGGGATT
# B25: AUCCGCA (DNA:RNA)
# RNA: B2 RNA with C25A, G26U, A28C, U29G, G31A
# DNA 1: CAATCTGAATTCCGGTCTCCC
# DNA 2: TGGTGGCTACGACGGGATT
# B26: GCAUCCA (DNA:RNA)
# RNA: B1 RNA with A30C
# DNA 1: CAATCTGAATTCCGGTCTCCC
# DNA 2: TGGTGGCTACGACGGGATT
# B27: GCAUUGU (DNA:RNA)
# RNA: B1 RNA with C29U, A30G, A31U
# DNA 1: CAATCTGAATTCCGGTCTCCC
# DNA 2: TGGTGGCTACGACGGGATT
# B28: AGCAUCC (DNA:RNA)
# RNA: B2 RNA with C25A, G31C
# DNA 1: CAATCTGAATTCCGGTCTCCC
# DNA 2: TGGTGGCTACGACGGGATT
# Molecular target: T1, RBFOX1 RRM RbFoxmut (Fox-RRM*) (Homo sapiens, UniProt Q9NWB1 109-208, R118D;E147R;N151S;E152T)
# T1 sequence: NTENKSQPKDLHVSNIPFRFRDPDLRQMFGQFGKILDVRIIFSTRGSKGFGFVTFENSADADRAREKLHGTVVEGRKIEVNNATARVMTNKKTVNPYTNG
# Experiment: EMSA; HiTS-Eq, 1 nM pool, 10 min; buffer printed only for the single-RNA assays: 10 mM Tris pH 7.5, 150 mM NaCl, 3.4 mM EDTA, 0.001% NP-40, 30 C
# Conditions: tags: His6 N-terminal (pET28a); label: 5' 32P
# How it was run: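 Purified wild-type or mutant RbFox RRM at increasing concentrations was equilibrated with 1 nM of 5′-radiolabelled RNA carrying 7 randomized nucleotides for 10 min in 50 µL. Unbound RNA was separated by 8% native PAGE and sequenced. Relative association constants came from read-count changes of each RNA species compared with the control reaction, normalised to the cognate motif.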
row,Binder,binding signal
1,B1,0.323 KA relative to UGCAUGU
2,B2,0.625 KA relative to UGCAUGU
3,B3,0.139 KA relative to UGCAUGU
4,B4,0.0721 KA relative to UGCAUGU
5,B5,0.102 KA relative to UGCAUGU
6,B6,0.454 KA relative to UGCAUGU
7,B7,0.443 KA relative to UGCAUGU
8,B8,0.382 KA relative to UGCAUGU
9,B9,0.264 KA relative to UGCAUGU
10,B10,0.351 KA relative to UGCAUGU
11,B11,0.186 KA relative to UGCAUGU
12,B12,0.293 KA relative to UGCAUGU
13,B13,0.0748 KA relative to UGCAUGU
14,B14,0.0564 KA relative to UGCAUGU
15,B15,0.0585 KA relative to UGCAUGU
16,B16,0.0808 KA relative to UGCAUGU
17,B17,0.0817 KA relative to UGCAUGU
18,B18,0.0781 KA relative to UGCAUGU
19,B19,0.184 KA relative to UGCAUGU
20,B20,0.172 KA relative to UGCAUGU
21,B21,0.104 KA relative to UGCAUGU
22,B22,0.578 KA relative to UGCAUGU
23,B23,0.437 KA relative to UGCAUGU
24,B24,0.675 KA relative to UGCAUGU
25,B25,0.167 KA relative to UGCAUGU
26,B26,0.338 KA relative to UGCAUGU
27,B27,0.228 KA relative to UGCAUGU
28,B28,0.237 KA relative to UGCAUGU
